# The whole screen tested about 38,000 compounds, of which about 1,200 (3.2%) showed an effect of 50% or more. The median lay at about -58%. The list comes from a sample in which strong results are over-represented; it also holds similar structures and randomly drawn compounds.
# Tested on: Plasmodium falciparum
# Test: Calibr Malaria Delayed Death Assay SOP
# Assay type: functional, organism-based
# Set-up: scale not given: in the data most compounds retested in dose-response had high values
# Settings: concentration 4.99e-06 (unit not given; other assays of the set use mol/L)
row,Compound,Percent Effect [%]
1,CC(C)CCOc1ccc(C(C)NC(=O)CSCC(N)=O)cc1 (centres undefined),-21.89
2,C[C@]1(O)CN(Cc2ncc[nH]2)CC[C@@H]1Oc1cccc(F)c1,-12.82
3,CC(C)c1cc(NC(=O)c2ccncc2)[nH]n1,-141
4,Cc1cc(F)c(S(=O)(=O)Nc2ccn(CCC#N)n2)cc1F,-82.35
5,Fc1ccc(CN2CCC3(CCN(Cc4nccs4)CC3)C2)cc1.O=C(O)C(F)(F)F.O=C(O)C(F)(F)F,56.57
6,CC(=O)c1cccc(OCc2cc(C(=O)N3CCCCO3)n[nH]2)c1,-55.13
7,Cc1cccc(-n2c(C)cc(=O)[nH]c2=O)c1C,-21.52
8,CN1CCCN(c2nccc(-c3cncnc3C3CCCCC3)n2)CC1,59.73
9,CNc1nc2c(s1)C(c1cccc(F)c1F)CC(=O)N2 (centres undefined),-75.94
10,Cc1cnn(C2CN(CC(=O)NCCc3cccs3)C2)c1,-35.32
11,Cc1nc(C)c(S(=O)(=O)NC(=O)c2cccs2)s1,-74.76
12,COc1ccc(N2CCN(C(=O)c3nc(Cl)sc3C(C)C)CC2)cc1,-116.1
13,Cc1cc(C2CCCN2CCC(=O)N2CCc3sccc3C2)no1 (centres undefined),-5.731
14,CN1CCCCc2c1nc1c(c2N)CCCC1,64.21
15,COc1ccc(C(=O)O)c(OCC(=O)NC(C)c2ccccc2)c1 (centres undefined),-10.57
16,c1ccc(CCCN2CC(n3cccn3)C2)cc1,-65.67
17,Cc1ccc(-c2nc(CN3CCCC3Cn3cncn3)co2)cc1 (centres undefined),-9.69
18,CC(C)(C)c1ccc(C(=O)C2CCCN(C(=O)CNS(C)(=O)=O)C2)cc1 (centres undefined),-75.07
19,CN1CCN(C[C@H]2OC[C@@H]3CCN(Cc4ccsc4)C[C@@H]32)CC1,77.67
20,CCN(CC)C(CNS(=O)(=O)c1ccc(C(=O)NC)cc1)c1ccco1 (centres undefined),-34.47
21,CCOCC(=O)NCCc1nc(C2CC2)cc(C(F)(F)F)n1,-127.5
22,Nc1nc2c(c(N3CCC(CN4CCCC4=O)CC3)n1)CCNCC2,-195.3
23,CN(C)CCN1CCN(C)c2nc(-c3ccccc3)ncc2C1=O,-20.71
24,Cc1cc(N2CCC(NC(C)Cc3ccsc3)CC2)nc(C)n1 (centres undefined),85.1
25,COCCCN(CCOC)C(=O)Nc1ccccc1Br,-3.396
26,COCCCN1CCCN(C(C)C(=O)Nc2cccc(I)c2)CC1 (centres undefined),89.66

row,Compound,Percent Effect [%]
1,Cc1cc2nc(-c3cn(C4CCNCC4)nn3)[nH]c2cc1C,87.17
2,Cc1nc(CCN)cc(N(C)Cc2nc3ccc(F)cc3[nH]2)n1,-113.9
3,CCN(CC1CN(Cc2ncc(C)o2)CCO1)c1cccnn1 (centres undefined),-35.01
4,CCCc1nnc(N2CCC3(CC2)CN(C)C(=O)O3)o1,-93.43
5,Cc1c[nH]c(CN2CCOC(c3ccc(Cl)c(Cl)c3)C2)c(C)c1=O (centres undefined),-31.43
6,CCOc1cccc(C(C)NC(=O)N2CCC(C(N)=O)CC2)c1 (centres undefined),-34.65
7,CCN1CCC2(CC1)CC(COC)N(Cc1csc(C)n1)C2.O=C(O)C(F)(F)F.O=C(O)C(F)(F)F (centres undefined),-25.47
8,O=c1oc2ccccc2n1CCCN1CCCC1c1ccc(O)cc1 (centres undefined),52.75
9,CSCCN1C(=O)CC(C)(c2ccc(Br)cc2)C1=O (centres undefined),-78.64
10,Cc1ccc(CN2Cc3nccn3CC(Cn3cccn3)C2)s1.O=C(O)C(F)(F)F (centres undefined),-33.05
11,COc1ccc(F)cc1CN1CCCC(c2cc(C(N)=O)[nH]n2)C1 (centres undefined),-17.41
12,Cc1cccc(Nc2nccnc2C2CCCN(CC(=O)N(C)C)C2)n1 (centres undefined),-114.3
13,CC(NCC1(N(C)C)CCOCC1)c1ccc(SC(F)F)cc1 (centres undefined),51.19
14,Cc1ccc(C2(CN(C)Cc3sccc3C)CCNCC2)nc1,76.73
15,CN(Cc1ccncc1)C1COC2(CCN(Cc3ccccn3)CC2)C1.O=C(O)C(F)(F)F.O=C(O)C(F)(F)F.O=C(O)C(F)(F)F.O=C(O)C(F)(F)F (centres undefined),-49.62
16,NC(=O)CN(CC(=O)NCc1cccc(Cl)c1)C1CCCC1,-61.22
17,Cc1cccc(CSc2nnc(C)n2CC(N)=O)c1,-106.3
18,CCC[C@H]1CN(Cc2cc(C)no2)C[C@@H]1NC(=O)C1(COC)CCC1,-58.42
19,COCC1CC2(CCN(C(C)=O)CC2)CN1Cc1csc(C)n1.O=C(O)C(F)(F)F (centres undefined),-10.79
20,Cc1cc(CN(C)C(=O)c2ccc(OCC(F)(F)F)nc2)no1,-117.9
21,CC(C)Oc1ccc(CNC(=O)c2cc(C(N)=O)cs2)cc1F,-80.32
22,Cc1cccc(N2Cc3nc(N4CCC(C)CC4)ncc3C2=O)c1,-105.8
23,Cc1cccnc1CNCC1(O)CCCN(CC(C)(C)C)C1=O (centres undefined),-8.334
24,COC(C)Cc1nc(-c2cnn3c(C)cc(C)nc23)no1 (centres undefined),-0.05951
25,Cc1cccc2nc(CNCc3cccc4c3OCCCO4)cn12,46.47
26,CC(=O)N1CCN(c2cc(N3CCOCC3)cnn2)CC1,-46.73

row,Compound,Percent Effect [%]
1,O=C(NCCc1c[nH]c2ccc(F)cc12)C1(n2cnnn2)CCCCC1,0.821
2,Cc1cc(C(N)=O)c(N2C[C@@H](C)[C@@](C)(O)C2)nc1C,-47.89
3,CN(C)C(C)(C)CNCc1cn(C)nc1-c1cccnc1.Cl,-6.426
4,COc1cccc(CNC(C)Cn2cccn2)c1OC.Cl (centres undefined),-25.91
5,COc1ccc(C[C@H]2CN(Cc3ccoc3)CC[C@@H]2OC)cc1.O=C(O)C(F)(F)F,63.43
6,COc1ccc(C(=O)CCC(=O)NCc2ncc(C)s2)cc1F,-71.69
7,Cc1cccc(NC(=O)c2ccc(OCc3nnnn3C)cc2)n1,-114.2
8,Cn1nc(CNC(=O)C2CCN(S(C)(=O)=O)CC2)cc1C1CC1,-29.39
9,COc1ccccc1CN(C)C(=O)CN1CC(n2nc(C)cc2C)C1,77.58
10,CN(Cc1ccccc1C(F)(F)F)C(C(N)=O)c1ccccc1 (centres undefined),-32.88
11,Cc1ccc(OCCC(=O)N2CCCC(n3nc(C)nc3C)C2)cc1 (centres undefined),0.003662
12,CCC(=O)N1CC[C@H]2[C@H](C[C@@H](CN3CCCC3)N2c2nccs2)C1.O=C(O)C(F)(F)F.O=C(O)C(F)(F)F,-82.37
13,Cc1ccc(C(C(=O)O)N(C)CCN2CCOCC2)c(F)c1 (centres undefined),-35.14
14,Clc1cccc(N2CCC(NCc3ncc[nH]3)C2)c1 (centres undefined),65.12
15,CCOc1cc(C(=O)N2CCCC(c3noc(C(C)C)n3)C2)ccn1 (centres undefined),-128.3
16,Cn1cc(I)c(C(=O)NC2CCCCC2)n1,-69.52
17,COc1ccc(CN2C[C@@H](CN(C)C)[C@@H](CO)C2)cc1OC,-68.69
18,CNC(=O)N1CCC(NC(=O)c2cnn(C)c2)CC1,-113.2
19,Cn1cc(CN2CCC3(CC2)CC(Nc2nccs2)CO3)cn1.O=C(O)C(F)(F)F (centres undefined),-11.64
20,CCn1ncc(-c2cc(C(F)(F)F)nc(N3CCC(N)CC3)n2)c1C,64.36
21,Cc1cc(Br)ccc1C(=O)NCCN1CCCCCC1,28.4
22,CCN(CC1CN(Cc2nc(C3CC3)no2)CCO1)c1cccnn1 (centres undefined),72.53
23,COCC(=O)NC1CC2(CCN(CCF)CC2)Oc2ccccc21.O=C(O)C(F)(F)F (centres undefined),-129.2
24,COc1cccc(CN2CCC3(CC2)CCN(c2ncc(F)cn2)C3)c1.O=C(O)C(F)(F)F,-115
25,Cc1ncc(CN(C)CC(O)c2ccc(Br)cc2)s1 (centres undefined),19.44
26,CS(=O)(=O)c1ccc(NC(=O)NC2(c3cccc(F)c3)CC2)cc1,-42.46

row,Compound,Percent Effect [%]
1,O=C(CCc1ccccc1)NCC1CCN(Cc2cccs2)CC1,-10.35
2,COc1cccc(CNCc2cccc(Cl)c2)c1O,84.59
3,O=C(COc1ccccc1Br)N1CCOc2ccncc21,-65.13
4,CCN(c1ccsc1C(=O)N1CCSCC1)S(=O)(=O)c1ccc(Cl)cc1,-33.89
5,CCCS(=O)(=O)N1CC[C@@H]2[C@@H]1CC(=O)N2Cc1csc(C)n1,-243.1
6,Nc1ncncc1-c1noc([C@@H]2CCCN2CCCc2ccccc2)n1,-66.01
7,O=C1CC(c2ccncc2)C2(CCN(Cc3cccnc3)CC2)N1 (centres undefined),-62.4
8,O=C(CC1CC1)N1CCO[C@H]2[C@H](OCCCn3cccn3)CC[C@@H]21.O=C(O)C(F)(F)F,-14.73
9,CN(C)c1ncc(NC(=O)c2ccccc2C(F)(F)F)cn1,-13.75
10,CC(C)Nc1ncnc2c1CCNCC2,-47.68
11,CC1N(c2cnn(C)c2)C(=O)COC12CCN(CC1CC1)CC2.O=C(O)C(F)(F)F (centres undefined),-75.35
12,CCN(C(=O)CN1CCCC1Cc1ccccc1)c1ccccc1 (centres undefined),59.02
13,O=C(Nc1nccs1)c1csc(NC2CCCC2)n1,-183.6
14,CN1Cc2c(C(=O)NC3CCCCC3)ncn2-c2ccccc2S1(=O)=O.O=C(O)C(F)(F)F,-186.4
15,CC(C)(N)C(=O)N1CCCC1c1cncc(Oc2ccccc2)n1 (centres undefined),77.57
16,CN(C)C(=O)CC1CC2(CCN(Cc3ccco3)CC2)c2ccccc21.O=C(O)C(F)(F)F (centres undefined),24.78
17,CN1Cc2cc(F)ccc2N(CC(C)(C)O)CCC1=O,-102.4
18,O=C(Cc1ccn[nH]1)N1CCc2cc(Br)sc2C1,-31.09
19,COCCN(C)C[C@@H]1CN(C(=O)c2ccc(SC)cc2)C[C@@H]1CO,-5.304
20,CS(=O)(=O)N1CCN(C(=O)c2cc(-c3ccc(Br)s3)n[nH]2)CC1,2.289
21,CCN1CCC2(CC1)CC(NCc1cccc(C)n1)c1ccccc1O2.O=C(O)C(F)(F)F.O=C(O)C(F)(F)F.O=C(O)C(F)(F)F (centres undefined),91.27
22,CCOc1cccc(C(C)NCc2c(C)nn(C)c2N(C)C)c1 (centres undefined),-4.179
23,O=S(=O)(CCN1CCCC1Cn1cccn1)c1ccccc1 (centres undefined),-24.99
24,Cc1noc(C)c1CN1CCc2ncnc(-c3cnn(C)c3)c2CC1.O=C(O)C(F)(F)F,-17.12
25,COc1ccc(CN2C[C@@H]3COC[C@@H](CC(=O)N4CCCC4)[C@@H]3C2)cc1.O=C(O)C(F)(F)F,-28.59
26,COc1cc(S(=O)(=O)N2CCc3cc(Br)ccc32)cc(C(=O)O)c1OC,-66.42

# From ChEMBL document CHEMBL3988442, “University of Dundee, Small-Polar-MMV Screening Library” (2021)
